Shown are actives, neighbours in structure and some others; about 2.3% of the full set was active somewhere.
CHO-K1 Ca ag – counter-screen for M1 agonists: effect in parental CHO-K1 cells; Fluo-8 calcium fluorescence; scaled to maximal ATP response, vehicle zero; activation, % at 3 µM; hit rate 0.48% among 360,000; AID 602248, 2012; in the data active = activation above about 15%;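 also: untransfected CHO-K1 host cells lacking M1 receptor as counterscreen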
M1 ag – human M1 muscarinic receptor agonists, primary screen, Fluo-8 calcium fluorescence, CHO-K1 cells, HTS; CHO-K1 hM1, agonist mode; 0% DMSO, 100% acetylcholine EC100; Muscarinic acetylcholine receptor M1 (Homo sapiens), P11229; activation, % at 3 µM; AID 588814, 2011; hit rate 0.33% among 360,000;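 active = activation above the run's mean compound activation plus 3 SD, cut at about 16% in these data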;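 also: peak over basal fluorescence ratio within a 140 s kinetic read after compound addition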
Target sequence (P11229 whole entry, looked up): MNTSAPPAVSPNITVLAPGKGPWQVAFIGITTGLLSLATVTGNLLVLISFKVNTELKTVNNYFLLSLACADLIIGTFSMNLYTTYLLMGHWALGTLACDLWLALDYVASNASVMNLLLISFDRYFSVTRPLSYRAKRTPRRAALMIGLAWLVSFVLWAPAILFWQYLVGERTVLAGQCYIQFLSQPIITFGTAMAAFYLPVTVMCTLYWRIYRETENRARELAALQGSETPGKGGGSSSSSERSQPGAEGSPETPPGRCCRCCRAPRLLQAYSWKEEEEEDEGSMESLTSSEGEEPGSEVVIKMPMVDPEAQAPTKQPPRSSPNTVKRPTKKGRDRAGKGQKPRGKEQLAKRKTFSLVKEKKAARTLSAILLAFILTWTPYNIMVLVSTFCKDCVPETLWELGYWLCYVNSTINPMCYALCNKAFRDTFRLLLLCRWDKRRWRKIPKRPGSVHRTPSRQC
M1 PAM parental – nonselective calcium activators in parental CHO-K1 cells, primary screen, counter-screen for M1 PAM project, cell-based, Fluo-8 calcium fluorescence, full deck, 1536-well. ATP EC20; 0% at ATP EC20, 100% at ATP max. activation, % at 3 µM. hit rate 0.02% among 360,000;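 active = activation above the run cutoff, the mean activation of all test compounds plus 3 SD, cut at about 40% in these data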;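 also: peak over basal fluorescence ratio in a 140 s read after ATP addition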
M1 PAM – human M1 muscarinic receptor positive allosteric modulators, primary screen, CHO-K1 cells, Fluo-8 calcium fluorescence, 1536-well; hit rate 0.088% among 360,000; Muscarinic acetylcholine receptor M1 (Homo sapiens), P11229; CHO-K1 hM1, ACh EC20; 0% = ACh EC20, 100% = maximal ACh; AID 588819, 2011; activation, % at 3 µM; in the data active = activation above about 19%, passing the limit was not always enough
CHO-K1 Ca antag – nonselective inhibitor or artifact in parental CHO-K1 cells | ATP-induced calcium, Fluo-8 fluorescence | inhibition, % at 3 µM | hit rate 0.6% among 360,000;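 active = inhibition above a per-plate cutoff, the plate's mean sample inhibition plus 3 SD, cut at about 24% in these data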;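 also: 0% = DMSO plus EC80 ATP and 100% = DMSO alone without ATP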
M1 antag – human M1 muscarinic receptor antagonists, primary screen, CHO-K1 cells, Fluo-8 calcium fluorescence, 1536-well; CHO-K1 hM1, ACh EC80 antagonist; inhibition, % at 3 µM; hit rate 1.3% among 360,000; AID 588852, 2011;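 active = percent inhibition above its own plate's cutoff, namely the mean of that plate's compound wells plus 3 SD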;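 also: peak over basal fluorescence ratio during 140 s after agonist addition; 0% = ACh EC80 plus DMSO and 100% = DMSO alone without agonist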
The depositor's hits bear a star.

SMILES	CHO-K1 Ca ag	M1 ag	M1 PAM parental	M1 PAM	CHO-K1 Ca antag	M1 antag
COC(=O)[C@@H](Cc1c[nH]c2ccccc12)NC(=O)c1ccc2c(c1)OCO2	22.9*	2.1	-5.4	0.9	15.5	1.5
S=C(NCCc1ccccc1)Nc1cccc2cnccc12	12.0	1.3	-23.4	-1.5	32.5*	28.1
NNC(=O)CCC(=O)Nc1ccccc1	-0.7	-0.8	13.2	6.5	-9.2	-1.7
Cc1ccc(S(=O)(=O)N(CC(=O)Nc2ccccc2C(=O)O)c2ccccc2)cc1	15.8*	-9.2	-2.6	9.0	13.8	1.6
O=C(Nc1cccc(OC(F)(F)F)c1)c1cccc2c(-c3cccnc3)coc12	0.2	-3.7	-0.7	5.8	-8.2	-10.8
CCN(CCO)C(=O)C(c1ccccc1)c1ccccc1	-0.1	-2.6	12.8	10.3	-5.4	-1.6
O=CN1CCN(C=O)C(O)C1O (stereo not given)	0.9	-1.5	-1.1	5.7	3.8	-11.2
Cc1ccc(S(=O)(=O)N2C[C@H]3C(=O)C[C@@H](c4ccccc4)N(S(=O)(=O)c4ccccc4)[C@H]3C[C@H]2c2ccccc2)cc1	0.3	2.0	-2.1	4.9	11.2	-5.5
COC(=O)c1ccc(CN2CCCC(CNC(=O)Cc3ccc(OC)cc3)C2)cc1 (stereo not given)	0.8	30.0*	6.2	-6.0	-12.9	14.5
CCC(C)c1ccccc1OCCOCCN1CCCC1 (stereo not given)	3.0	-7.9	24.0	-16.7	-11.7	18.4
CN(C)C(CNC(=O)c1ccc(Br)cc1)c1ccco1 (stereo not given)	0.5	-9.8	0.4	-3.4	-15.5	-0.5
CCOc1ccc(Br)cc1/C(C)=N\NC1=NCCN1	2.6	10.6	-0.3	-16.6	14.9	62.8*
Cc1nc(-c2ccc(O)c(O)c2)cs1	-0.1	-3.4	-8.6	5.2	26.5*	1.3
CCOC(=O)c1c(C)[nH]c(C)c1S(=O)(=O)NC(CC)CN1CCOCC1 (stereo not given)	0.2	-5.0	7.5	6.2	-10.1	-4.6
Cc1cccc(C)c1OCC(O)Cn1ccnc1C (stereo not given)	-0.8	-5.6	-9.4	-1.3	25.6*	5.1
Cc1ccc(-c2csc(N/N=C/c3ccco3)n2)cc1	0.2	-4.4	21.2	0.0	-11.0	-1.2
CN(C)S(=O)(=O)c1cccc(CSCc2cccc(S(=O)(=O)N(C)C)c2)c1	17.7*	1.7	-29.5	-13.4	50.3*	37.5*
CCc1ccc(OCC(=O)Nc2ccncc2)cc1	16.8*	2.5	-9.8	-10.9	22.4	22.4
COC(=O)c1cnc(Nc2nc(C(N)Cc3ccccc3)cs2)nc1C(F)(F)F (stereo not given)	1.3	14.6	6.5	26.0*	7.4	-12.1
N#CCC(=O)N1CCN(C(c2ccccc2)c2ccccc2)CC1	-0.2	-8.8	2.4	-4.3	-9.6	2.8
CC(C)=CCN1CCN(Cc2cc(F)ccc2-n2nc(C)cc2C)CC1CCO (stereo not given)	0.1	-9.0	12.3	-3.6	-0.8	-2.1
CCCc1nnc(NC(=S)Nc2ccccc2)s1	0.1	-1.6	-8.6	-0.1	-15.8	3.0
COc1ccc2cc1Oc1ccc(cc1)C[C@H]1c3c(cc4c(c3Oc3cc5c(cc3OC)CCN(C)[C@@H]5C2)OCO4)CCN1C	-0.1	-7.5	15.7	-6.0	-2.7	-32.1
COc1ccc(N=Cc2oc3ccc4ccccc4c3c2O)cc1	24.4*	10.6	8.7	-2.9	8.9	15.9
Cc1ccnc2nc(C(=O)OCC(=O)NC3CCCC(C)C3C)nn12 (stereo not given)	-0.6	0.6	-4.1	29.6*	-15.6	-22.8
SMILES	CHO-K1 Ca ag	M1 ag	M1 PAM parental	M1 PAM	CHO-K1 Ca antag	M1 antag
CN1/C(=C\C(=O)COC(=O)c2ccccc2O)C(C)(C)c2ccccc21	17.4*	-2.4	5.1	-7.3	5.3	7.8
Cc1cc(OCC(=O)NCc2ccccn2)c2c(C)cc(=O)oc2c1	0.5	-6.5	1.9	-2.2	-3.9	0.5
CC1CCCCC12NC(=O)N(CC(=O)OCC(=O)Nc1ccc(F)cc1[N+](=O)[O-])C2=O (stereo not given)	5.3	3.4	-2.0	-16.7	6.4	29.0*
Fc1ccccc1CNc1ncnc2sccc12	11.9	5.0	11.7	3.4	9.3	18.1
COc1ccc(NC(=S)N(CCCN2CCCC2)Cc2cccs2)cc1	1.1	-8.1	17.4	-22.6	-15.9	55.2*
Cc1ccc2c(c1)N(C(=O)CSc1nncn1C)C(C)(C)c1ssc(=S)c1-2	-0.4	-6.4	10.0	-27.6	-4.5	41.5*
O=C1c2[nH]nc(-c3ccccc3O)c2C(c2ccc(F)cc2)N1Cc1ccco1 (stereo not given)	0.9	1.2	25.6	7.0	-8.2	-3.0
c1csc(CCNc2ncnc3sc4c(c23)CCC4)c1	7.2	2.4	-11.8	-17.9	18.5	33.0*
OCCOc1ccc(CN2CCN(CCCc3ccccc3)C(CCO)C2)cc1 (stereo not given)	0.3	-7.7	10.1	0.6	-1.5	-12.8
Cc1ccc2nc(SCC(=O)NCc3ccc4c(c3)OCO4)nc(=O)n2c1	7.8	-3.8	-26.0	4.1	25.9*	3.2
CN(C)CCC1(C2=CCCC2)CC/C(=C/c2ccc(Cl)cc2)C1=O (stereo not given)	2.9	-5.0	10.5	-14.2	-4.1	9.9
CC1CCCN(CCOCCOc2ccc(Cl)cc2Br)C1 (stereo not given)	1.9	-6.6	13.9	-23.1	-7.0	65.8*
COc1ccc(Cc2nc3ccc(C(=O)NCCc4cccc(C)n4)cc3o2)cc1	6.2	1.1	-9.1	6.6	-5.6	-4.1
Cc1ccc(NC(=O)C2CCN(S(=O)(=O)c3ccc(N4CCCC4=O)cc3)CC2)cc1Cl	15.6*	2.1	-9.9	-14.8	31.6*	47.2*
CCOc1ccc(C(=O)NC2CC3CCCC(C2)N3CC(C)C)cc1 (stereo not given)	0.1	-5.9	-15.4	-14.4	-0.2	39.9*
CSc1ccc(OC2(C)CCN(Cc3ccc(-c4ccccn4)cc3)C2)cc1 (stereo not given)	3.6	-5.4	26.0	-26.3	-19.3	20.5
Clc1ccc(SCCOCCN2CCCCCC2)cc1	0.5	-7.4	-2.4	-27.0	3.8	42.0*
CN1CCN(C(=O)c2ccccc2NS(=O)(=O)c2ccc(F)cc2)CC1	-0.1	-4.6	-0.3	11.9	-13.0	-0.2
